A selection: hits, their analogues and other compounds. The true share with any hit is near 3%.
SENP6 block – inhibitors of human SENP6 protease; Recombinant SENP6 catalytic domain, aminoluciferin luminescence; AID 2599; actives 1.8% (n = 330,000); inhibition, % at 10 µM;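 active = inhibition above about 50% at the single tested dose, limit read from the data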;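 also: plate controls were DMSO wells with enzyme for no effect and DMSO wells lacking enzyme for full effect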
C8 TRAIL sens – caspase-8 TRAIL sensitization; NB7+C8 cells + TRAIL, ATPlite viability luminescence; inhibition (viability loss, TRAIL sensitization), % at 10 µM; actives 1% (n = 360,000); AID 624354;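 active = compounds causing at least 50% loss of cell viability in the single-dose screen, relative to plate controls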
SENP7 inh – inhibitors of human SENP7 protease; recombinant SENP7, Z-RLRGG-aminoluciferin luminescence, 40 min; inhibition, % at 5 µM; actives 1.5% (n = 330,000); AID 434973;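 active = inhibition above about 50% at the single test dose, limit read from the data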;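 also: plate controls were DMSO with enzyme for no effect and no enzyme buffer wells for full effect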
SENP8 block-1 – SENP8 protease inhibition | purified SENP8, Z-RLRGG-aminoluciferin cleavage, luminescence | inhibition, % at 10 µM | actives 1.2% (n = 330,000); in the data active = inhibition above about 50%
Target sequence (Q96LD8 whole entry, looked up): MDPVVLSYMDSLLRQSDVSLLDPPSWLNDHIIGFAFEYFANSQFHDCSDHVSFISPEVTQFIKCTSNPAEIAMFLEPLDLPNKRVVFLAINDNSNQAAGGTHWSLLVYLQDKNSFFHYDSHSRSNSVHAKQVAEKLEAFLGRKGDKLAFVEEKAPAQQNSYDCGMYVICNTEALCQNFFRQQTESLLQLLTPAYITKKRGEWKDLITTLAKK
SENP8 block-2 – inhibitors of human SENP8 protease | Q96LD8 | recombinant SENP8, Nedd8 substrate fluorescence | inhibition, % at 20 µM | actives 0.64% (n = 360,000); in the data active = inhibition mostly above about 40%, no sharp cut-off; inactive = mostly below about 27%
PPC-1+TRAIL kill – PPC-1 cancer cell killing with TRAIL present; PPC-1 cells + TRAIL, ATPLite viability luminescence; cell killing (% activity), % at 4 µM or 5 µM; actives 0.41% (n = 220,000);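 active = cell killing above 50% in the first pass at 4 µM, then a duplicate retest at 5 µM averaging 50% or more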;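 also: plate controls were cells with TRAIL plus DMSO for no effect and medium-only wells lacking cells for full effect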
SENP8 confirm – confirmation of human SENP8 protease inhibitors; shares compounds with SENP7 inh; Recombinant SENP8, Z-RLRGG-aminoluciferin luminescence, 60 min; inhibition, % at 12.5 µM; actives 40% (n = 6,200); AID 488912;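 active = mean inhibition across replicates above about 50%, limit read from the data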
SENP6 conf – confirmation of human SENP6 protease inhibitors; shares compounds with SENP7 inh; recombinant SENP6, Z-RLRGG-aminoluciferin luminescence; inhibition, % at 12.5 µM; actives 58% (n = 6,200)
SENP7 conf – human SENP7 inhibition, confirmed | shares compounds with SENP7 inh | recombinant SENP7, Z-RLRGG-aminoluciferin luminescence, 40 min | inhibition, % at 12.5 µM | actives 69% (n = 6,200) | AID 488917
Casp3 select – selectivity test for SENP inhibitors: human caspase-3 inhibition | shares compounds with SENP7 inh | purified caspase-3, Z-DEVD-aminoluciferin luminescence, 60 min | inhibition, % at 12.5 µM | actives 60% (n = 6,200) | AID 488918;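 active = mean inhibition above about 50%, limit read from the data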;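 also: plate controls were enzyme with DMSO for no effect and wells without caspase-3 for full effect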
Target sequence (P42574 28-227 limits assumed): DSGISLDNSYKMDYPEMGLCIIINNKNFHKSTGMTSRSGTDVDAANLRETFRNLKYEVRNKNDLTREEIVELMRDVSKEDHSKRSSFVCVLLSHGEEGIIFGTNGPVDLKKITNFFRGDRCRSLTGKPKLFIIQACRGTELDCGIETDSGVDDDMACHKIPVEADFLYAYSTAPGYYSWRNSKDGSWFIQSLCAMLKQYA
SENP luc ctr – luminescence interference (SENP counter-screen); shares compounds with SENP7 inh; Pre-incubated SENP8/Z-RLRGG-aminoluciferin, luciferase luminescence interference; inhibition, % at 12.5 µM; actives 39% (n = 6,200); AID 488919;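 active = mean inhibition above about 50% when retested at one dose, limit read from the data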;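 also: plate controls were DMSO wells with completed reaction for no effect and substrate without enzyme for full effect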
The depositor's hits bear a star.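 The calls were made as follows, unless noted: active = mean inhibition above about 50% in the one-dose retest (limit read from the data); inactive = the rest.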

How did CC1=C(C(N)=O)C(c2ccccc2[N+](=O)[O-])n2ncnc2N1 (stereo not given) do in these assays?
SENP6 block: 17; C8 TRAIL sens: 6; SENP7 inh: 6; SENP8 block-1: -1; SENP8 block-2: 2

How did COc1ccc2cc3cc(C(=O)N4CCCCCC4)oc3nc2c1 do in these assays?
SENP6 block: 77*; C8 TRAIL sens: 50*; SENP7 inh: 87*; SENP8 block-1: 79*; SENP8 block-2: -376; SENP8 confirm: 19; SENP6 conf: 82*; SENP7 conf: 97*; Casp3 select: 69*; SENP luc ctr: -1

What do the screens show for `Cc1ccccc1C(=O)Nc1ccc2c(c1)OCCO2`?
SENP6 block: 63*; C8 TRAIL sens: 62*; SENP7 inh: 69*; SENP8 block-1: 55*; SENP8 block-2: 17; SENP8 confirm: 53*; SENP6 conf: 52*; SENP7 conf: 84*; Casp3 select: 85*; SENP luc ctr: 67*

Results for Cn1cccc1C(=O)NCCc1ccccc1 ?
SENP6 block: 67*; C8 TRAIL sens: 19; SENP7 inh: 57*; SENP8 block-1: 36; SENP8 block-2: 11; SENP8 confirm: 43; SENP6 conf: 44; SENP7 conf: 80*; Casp3 select: 83*; SENP luc ctr: 59*

How did Cc1cccc(NC(=S)NNC(=O)c2sccc2C)c1 do in these assays?
SENP6 block: 83*; C8 TRAIL sens: 9; SENP7 inh: 65*; SENP8 block-1: 43; SENP8 block-2: -14; PPC-1+TRAIL kill: -6; SENP8 confirm: 56*; SENP6 conf: 56*; SENP7 conf: 75*; Casp3 select: 67*; SENP luc ctr: 64*

What do the screens show for `Clc1ccc2nc3c4ccccc4cnn3c2c1`?
SENP6 block: 99*; C8 TRAIL sens: 40; SENP7 inh: 98*; SENP8 block-1: 95*; SENP8 block-2: -356; PPC-1+TRAIL kill: 32; SENP8 confirm: 94*; SENP6 conf: 94*; SENP7 conf: 101*; Casp3 select: 92*; SENP luc ctr: 24

How did Cn1cc(Cl)c(C(=O)Nc2nc3ccc(Cl)cc3s2)n1 do in these assays?
SENP6 block: 68*; C8 TRAIL sens: 20; SENP7 inh: 95*; SENP8 block-1: 48; SENP8 block-2: -18; PPC-1+TRAIL kill: 32; SENP8 confirm: 28; SENP6 conf: 44; SENP7 conf: 67*; Casp3 select: 55*; SENP luc ctr: 8

What do the screens show for `Cc1cc(C)cc(NC(=O)CSc2nc3nc(C)cc(C)n3n2)c1`?
SENP6 block: 3; C8 TRAIL sens: -6; SENP7 inh: 7; SENP8 block-1: 10; SENP8 block-2: 0

How did C#CCOc1ccc(/C=C2/C(=O)N(c3cccc(C(=O)O)c3)N=C2C)cc1OC do in these assays?
SENP6 block: 22; C8 TRAIL sens: 6; SENP7 inh: 45; SENP8 block-1: -7; SENP8 block-2: 26

Results for CCOc1ccc(/C=C2/SC(=O)NC2=S)cc1 ?
SENP6 block: 74*; C8 TRAIL sens: -4; SENP7 inh: 10; SENP8 block-1: 45; SENP8 block-2: 12; PPC-1+TRAIL kill: 13; SENP8 confirm: 19; SENP6 conf: 20; SENP7 conf: 41; Casp3 select: 8; SENP luc ctr: 22

How did COc1cccc(C(=O)Nc2nnc(SCC(=O)Nc3ccc(NC(C)=O)cc3)s2)c1 do in these assays?
SENP6 block: 70*; C8 TRAIL sens: 68*; SENP7 inh: 49; SENP8 block-1: 55*; SENP8 block-2: -30; SENP8 confirm: 32; SENP6 conf: 61*; SENP7 conf: 86*; Casp3 select: 67*; SENP luc ctr: 12

Results for COc1ccc(C=NNC(=O)c2cc(C)oc2C)cc1O ?
SENP6 block: 79*; C8 TRAIL sens: 40; SENP7 inh: 86*; SENP8 block-1: 80*; SENP8 block-2: -1; SENP8 confirm: 88*; SENP6 conf: 85*; SENP7 conf: 96*; Casp3 select: 94*; SENP luc ctr: 83*

Results for c1cncc(-c2nc(-c3ccc4c(c3)OCCO4)cs2)c1 ?
SENP6 block: 79*; C8 TRAIL sens: 38; SENP7 inh: 83*; SENP8 block-1: 80*; SENP8 block-2: -97; SENP8 confirm: 3; SENP6 conf: 81*; SENP7 conf: 97*; Casp3 select: 72*; SENP luc ctr: 80*

How did Cc1cc(C(=O)Nc2ccc([N+](=O)[O-])cn2)cs1 do in these assays?
SENP6 block: 51*; C8 TRAIL sens: 12; SENP7 inh: 51*; SENP8 block-1: 28; SENP8 block-2: 2; SENP8 confirm: 28; SENP6 conf: 41; SENP7 conf: 77*; Casp3 select: 75*; SENP luc ctr: 12

Results for N#C/C(=N\Nc1ccccc1Cl)C(=O)c1ccccc1 ?
SENP6 block: 21; C8 TRAIL sens: 14; SENP7 inh: 1; SENP8 block-1: -6; SENP8 block-2: 37; PPC-1+TRAIL kill: 12

Results for Cn1cnc2c(=O)sc3ccccc3c21 ?
SENP6 block: -19; C8 TRAIL sens: 16; SENP7 inh: 4; SENP8 block-1: 9; SENP8 block-2: -2

How did O=C(NCc1ccccc1)C(C1CC1)n1c(=O)c(-c2cc3ccccc3[nH]2)nc2ccccc21 (stereo not given) do in these assays?
C8 TRAIL sens: -5; SENP8 block-2: -390

What do the screens show for `O=[N+]([O-])c1ccc(-c2nc(=S)c3c(o2)CCCC3)cc1`?
SENP6 block: 0; C8 TRAIL sens: -5; SENP7 inh: 0; SENP8 block-1: -8; SENP8 block-2: 8; PPC-1+TRAIL kill: 20

Results for COc1ccc(NC(=O)c2sc(NC(=O)COc3ccccc3)nc2C)cc1 ?
SENP6 block: 68*; C8 TRAIL sens: -2; SENP7 inh: 0; SENP8 block-1: 59*; SENP8 block-2: 11; PPC-1+TRAIL kill: 11; SENP8 confirm: -5; SENP6 conf: 54*; SENP7 conf: 96*; Casp3 select: 82*; SENP luc ctr: 26

How did O=C(Cc1c(F)cccc1Cl)OCC(=O)c1ccc[nH]1 do in these assays?
SENP6 block: 4; C8 TRAIL sens: -1; SENP7 inh: 4; SENP8 block-1: 6; SENP8 block-2: 13
